Screens from PubChem BioAssay.
In the library only some 4.8% were active in any assay of this set; here they are far more common.
hgDAF-12 ag: activates the H. glycines DAF-12 receptor ligand-binding domain. HEK293 GAL4-hgDAF12 UAS-luciferase reporter, agonist luminescence; normalized to butyrate control. activation, % at 6.8 µM. 370,000 tested, 1.8% active. AID 687014;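 active = activation above a cutoff set at the mean of all screened compounds plus 3 SD, cut at about 10% in these data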;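 note: 0% = DMSO wells and 100% = sodium butyrate wells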
hcDAF12 agonist: H. contortus DAF-12 activation, primary screen. HEK293 hcDAF-12 lit1-tk-luc reporter, luminescence; 0% DMSO, 100% Δ7-dafachronic acid. activation, % at 6.8 µM. 370,000 tested, 1.4% active. AID 652067;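 active = activation above the mean of all tested compounds plus 3 SD, cut at about 5.5% in these data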;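 note: 100% = response to 3 µM Δ7-dafachronic acid high control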
ssDAF-12 act: activators of S. stercoralis DAF-12 nuclear receptor; HEK293 ssDAF-12/GRIP1 lit1-tk-luc reporter, luminescence; % of 3 µM dafachronic acid response; activation, % at 6.8 µM; 370,000 tested, 1% active; AID 652126;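 active = activation above the mean over all tested compounds plus 3 SD, cut at about 0.9% in these data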;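 note: 0% = DMSO-only wells and 100% = 3 µM delta7-dafachronic acid wells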
DAX1 inh-1: NR0B1 (DAX1) inhibition; P51843; HEK293 Gal4-DAX1 luciferase reporter, luminescence; inhibition, % at 6.75 µM; 340,000 tested, 0.99% active; AID 504766;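 active = inhibition above the mean over all tested compounds plus 3 SD, cut at about 4.2% in these data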;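 note: 0% = DAX1-transfected cells with DMSO and 100% = empty-vector control cells with DMSO; inhibition shows as a rise in luminescence from relieved DAX1 repression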
Target sequence (P51843 207-470 limits assumed): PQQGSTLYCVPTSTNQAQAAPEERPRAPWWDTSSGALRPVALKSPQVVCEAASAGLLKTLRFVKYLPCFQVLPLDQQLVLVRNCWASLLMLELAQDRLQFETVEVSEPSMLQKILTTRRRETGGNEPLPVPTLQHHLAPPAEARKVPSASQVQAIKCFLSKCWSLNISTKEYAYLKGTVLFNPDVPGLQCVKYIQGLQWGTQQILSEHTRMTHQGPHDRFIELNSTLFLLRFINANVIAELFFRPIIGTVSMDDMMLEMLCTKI
DAX1 inh-2: inhibitors of DAX1 repression of SF-1 activated StAR promoter; HEK293T StAR-luciferase reporter, SF-1/DAX-1 repression relief; inhibition, % at 6.8 µM; 370,000 tested, 1.1% active;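 active = inhibition above the mean over all tested compounds plus 3 SD, cut at about 3.6% in these data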;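 note: 0% = DAX-1 cells with DMSO and 100% = cells lacking DAX-1 with DMSO; higher inhibition means more luminescence from relief of DAX-1 repression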
SMARCA2 act: activators of SMARCA2 function. 370,000 tested, 1% active. AID 652017. MG213 cells, MMTV-luciferase reporter, dexamethasone, overnight. activation, % at 9.1 µM; in the data active = activation above about 7.8%;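 note: 0% = vehicle wells and 100% = reference activator wells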
The depositor's hits bear a star; x = not tested or not shown.

SMILES | hgDAF-12 ag | hcDAF12 agonist | ssDAF-12 act | DAX1 inh-1 | DAX1 inh-2 | SMARCA2 act
CON(C)C(=O)C(C)(C)CC#CCN(CC#Cc1ccccc1)S(=O)(=O)c1ccc(C)cc1 | -0.4 | -0.5 | -1.1 | x | -0.1 | -5.0
CCNS(=O)(=O)c1ccc(-c2ccc(-n3cnnn3)cc2)cc1 | -3.1 | 0.1 | -0.6 | 6.3* | -0.9 | 3.5
CN(C)C(=O)c1c([N+](=O)[O-])c(C(C)(C)C)nn1C | 0.6 | -0.3 | -1.3 | 0.5 | 0.1 | 0.4
c1ccc2nc(-c3ccc(N4CCOCC4)cc3)ccc2c1 | 9.3 | 6.3* | 0.1 | -1.6 | 3.8* | 1.8
COC(=O)C1=C(C)N(C)C(=NCc2cccc(C(F)(F)F)c2)NC1c1ccc(C(F)(F)F)cc1 (stereo unspecified) | 4.5 | -1.9 | -0.9 | x | -0.4 | -2.4
COC(=O)[C@@]1(C(C)C)N=C(c2cc(OC)c(OC)c(OC)c2)[C@]2(O1)C(=O)N(Cc1cn(Cc3ccccc3)nn1)c1ccc(F)cc12 | -0.4 | -2.8 | -1.5 | x | -0.4 | -2.3
CCOC(=O)c1[nH]c2c(c1C)C(=O)CC(c1ccc(F)cc1)C2 (stereo unspecified) | 2.9 | -1.9 | 1.2* | -0.9 | -2.7 | -1.9
O=C(OCn1nnc2ccccc2c1=O)C1CCCCC1 | 2.6 | -1.2 | -1.4 | -0.2 | 0.1 | -4.0
O=C(NNC(=O)c1cc(Cl)nc2ccccc12)c1ccccc1F | -0.9 | 2.3 | 1.1* | -1.9 | 0.8 | -2.9
COc1cc(NC(=O)c2cc(CC(C)C)on2)c(OC)cc1Cl | 2.3 | 4.2 | 0.5 | 0.0 | -0.2 | -2.3
Cc1c(N=Cc2ccc(O)c(Br)c2)cccc1[N+](=O)[O-] | 1.9 | 6.1* | 1.1* | 0.2 | -0.1 | -0.8
COc1ccc(Cl)cc1NC(=O)Nc1ccc(Br)cn1 | 3.1 | 6.0* | 0.6 | -0.2 | 0.1 | 0.4
C=C1[C@@H]2CC[C@H]3[C@]4(C)[C@@H](O)CC[C@@](C)(C(=O)OC)[C@H]4C[C@H](O)[C@]3(C2)[C@H]1O | -1.6 | 1.3 | -0.7 | x | -0.8 | -1.8
CCCCOCCCNC(=O)C[C@@H]1C(=O)N(CCc2ccc(Cl)cc2)C2=CCCCC[C@]21C(=O)OC | -5.2 | -2.0 | -0.8 | x | -1.5 | -1.3
CCCC[C@H]1C2CC(OC(=O)Nc3cccc(Br)c3)C(C2)[C@H]2CCCCN21 (stereo partly specified) | -1.2 | 0.2 | -1.1 | x | -0.3 | -0.4
C[C@H]1[C@@H](C(=O)N2CCCC2)CC(=O)/C(=N/OCc2ccccc2)C[C@@H]1c1ccccc1 | 0.5 | 0.0 | -1.2 | x | -0.5 | -3.3
COC(=O)[C@@]12C[C@@H](CC(=O)NCCC(C)C)C(=O)N(CCc3ccc(OC)c(OC)c3)C1=CCC(C)(C)C2 | 0.5 | -2.1 | -1.2 | x | 4.4* | -6.0
Cc1ccc(Cc2nnc3n(-c4ccccc4)nc(C(=O)c4ccccc4)n3c2=O)cc1 | -2.1 | -1.4 | -1.4 | 7.0* | -0.6 | -3.2
CCCOc1ccc(N2C(=O)CC(SCC(N)C(=O)OCC)C2=O)cc1 (stereo unspecified) | -0.8 | 0.9 | -0.9 | 0.9 | -0.3 | -0.9
COC(=O)[C@]12C[C@H](CC(=O)N3CCN(C(=O)C4CC4)CC3)C(=O)N(CCc3ccc(OC)c(OC)c3)C1=C[C@H](C(C)(C)C)O[C@@H]2C | -1.6 | -0.7 | -0.5 | x | -0.3 | -2.9
O=C(Nc1ccccc1)c1ccc(-c2ccccc2C(F)(F)F)o1 | 7.3 | -0.8 | -0.9 | -0.3 | 0.5 | 3.8
COC(=O)c1ccc(-c2cccc(CN3CCN(c4ncc(Cc5ccccc5)cn4)CC3)c2)cc1 | 4.0 | -3.2 | -0.8 | x | 0.0 | -2.3
CC1(C)CC(=O)c2sc(NC(=O)C3COc4ccccc4O3)nc2C1 (stereo unspecified) | 7.0 | 1.5 | 1.6* | 2.3 | 1.6 | 2.8
N#CCC(=O)N1CCN(C=O)CC1 | -1.0 | -1.6 | -1.6 | 4.7* | -0.9 | -1.0
Nc1cc(-c2ccc(Cl)cc2)nn1-c1ccccc1 | 9.4 | 1.8 | -1.2 | 1.5 | 1.4 | -0.3
SMILES | hgDAF-12 ag | hcDAF12 agonist | ssDAF-12 act | DAX1 inh-1 | DAX1 inh-2 | SMARCA2 act
O=C(NCc1cccs1)C1CCN(S(=O)(=O)c2cccc3cccnc23)CC1 | -0.1 | -1.6 | -1.2 | 4.3* | -0.8 | -0.9
O=C(c1ccc2c(c1)OCCO2)N1CCCCC1 | -2.3 | -1.2 | -0.9 | 0.5 | -0.2 | 0.2
CC(=O)c1cc2c(cc1N/C(=N/S(=O)(=O)c1ccccc1)c1ccc(Cl)cc1)OCO2 | 0.8 | 4.2 | 1.6* | 0.3 | -0.4 | -2.2
C=CCn1cnc2c(nnn2Cc2ccc(F)cc2)c1=O | 0.3 | -2.2 | -0.7 | 4.6* | 0.4 | -1.7
C[C@@H]1CN([C@@H](C)CO)C(=O)c2cc(N(C)C)ccc2O[C@@H]1CN(C)Cc1ccncc1 | 1.7 | -1.1 | 1.3* | 1.2 | 0.2 | 0.5
Nc1ccc(N=Nc2ccccc2)cc1[N+](=O)[O-] | 12.1* | 5.6* | 3.0* | 2.1 | 1.9 | 2.9
C/C(=N/NC(=O)c1ccc(Br)o1)c1cccs1 | 7.5 | 1.3 | 0.4 | 1.3 | 3.7* | 1.8
Cc1c[nH]c2cccc(-c3c(Cl)cccc3Cl)c12 | -0.2 | -0.8 | 0.1 | x | -0.6 | 5.0
O=C1c2ccccc2NC(c2ccccn2)N1c1ccc(Cl)cc1 (stereo unspecified) | 7.8 | 6.2* | -0.6 | 1.8 | 0.1 | 0.8
Cc1cccc(C2CC(c3ccccc3)Nc3ncnn32)c1 (stereo unspecified) | -0.7 | -1.5 | -1.6 | 5.6* | 0.1 | -1.6
O=S1(=O)c2ccc(N3CCCC3)cc2Oc2ccccc2CN1Cc1cn(Cc2cccc(F)c2)nn1 | -6.6 | 0.0 | -1.1 | x | -1.5 | -2.9
CC(=O)Nc1ccccc1C(=O)C(=O)Nc1ccc(C)c(C)c1 | 11.4* | 0.5 | -0.8 | 3.0 | 2.5 | 2.4
COc1ccc(S(=O)(=O)n2ccc(-c3cnc(-c4ccccc4)s3)n2)cc1 | 3.5 | -1.8 | -1.0 | 0.6 | 0.3 | -4.2
COc1ccc(/C=N/Nc2ccccc2C(=O)O)cc1Cn1cc([N+](=O)[O-])cn1 | 7.7 | 2.1 | 1.1* | 3.2 | 1.0 | 3.8
COc1ccc(C(=O)COC(=O)c2n[nH]c3ccccc23)c(OC)c1 | 12.3* | 3.8 | -0.5 | 1.5 | 4.2* | 5.3
O=C(Cc1nc(=O)c2ccccc2s1)Nc1ccccc1 | 10.9* | 5.9* | 0.4 | 2.9 | 3.3 | 6.3
CCOC(=O)CSc1nc2cc(OCC)ccc2cc1C#N | 11.2* | 1.9 | -0.2 | 1.4 | 2.3 | 6.8
O=C(CCC(=O)c1cccs1)c1cccs1 | 12.4* | 3.7 | -0.2 | 3.7 | 2.9 | 5.5
Cc1ccc(Cl)c2c1NC(=O)C2(O)CC(=O)c1ccc(Br)cc1 (stereo unspecified) | 3.1 | 4.6 | -0.2 | -0.3 | 1.4 | 3.0
